Reference: the supplement of paper PMC3334620
The full ranking holds about 33,000 sequences; the median of “E-score (-0.5 to 0.5)” is about -0.01, and the highest 2% start at about 0.26. This excerpt belongs to a sample that is enriched for the highest values.

target: Ste12 (UniProt P13574); assay: PBM E-score (8-mer binding enrichment) (E-score (-0.5 to 0.5)); higher = stronger / more preferred TF binding; settings: protein concentration: 200 nM; construct: GST-DNA-binding domain
Description: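 Universal 'all 10-mer' protein binding microarrays (Agilent AMADID 015681) probed with GST-tagged S. cerevisiae TFs (full-length or DBD) made by in vitro transcription/translation (PURExpress), about 100-200 nM. Bound TF was detected with fluorescent anti-GST. Each ungapped 8-mer (which stands for itself and its reverse complement) is scored by the PBM enrichment score (E-score), a modified Wilcoxon-Mann-Whitney statistic from -0.5 to +0.5, computed with the Universal PBM Analysis Suite. Scale: above 0.35 generally sequence-specific binding.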

UniProt P13574, sequence (P13574 whole entry, the tested form may be a part): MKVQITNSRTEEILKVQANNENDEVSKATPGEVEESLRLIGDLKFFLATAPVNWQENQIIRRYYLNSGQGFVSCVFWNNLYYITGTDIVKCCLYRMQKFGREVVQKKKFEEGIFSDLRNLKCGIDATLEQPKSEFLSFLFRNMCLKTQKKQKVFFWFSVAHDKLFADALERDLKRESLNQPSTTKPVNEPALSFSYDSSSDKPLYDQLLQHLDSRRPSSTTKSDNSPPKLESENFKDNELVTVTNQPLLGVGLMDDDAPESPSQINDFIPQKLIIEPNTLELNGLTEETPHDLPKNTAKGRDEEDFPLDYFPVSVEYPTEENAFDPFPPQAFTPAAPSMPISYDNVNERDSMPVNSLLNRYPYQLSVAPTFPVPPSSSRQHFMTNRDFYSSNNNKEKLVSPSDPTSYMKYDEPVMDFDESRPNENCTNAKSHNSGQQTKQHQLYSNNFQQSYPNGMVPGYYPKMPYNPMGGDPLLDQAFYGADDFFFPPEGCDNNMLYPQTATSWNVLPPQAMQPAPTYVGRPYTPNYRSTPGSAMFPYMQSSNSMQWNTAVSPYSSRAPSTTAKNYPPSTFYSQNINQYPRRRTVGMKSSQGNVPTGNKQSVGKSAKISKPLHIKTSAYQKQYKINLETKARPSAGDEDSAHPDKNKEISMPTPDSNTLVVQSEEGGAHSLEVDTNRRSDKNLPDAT

Sequence	PBM E-score
ACAAAATC	0.291
CTCGCGAC	0.0527
GACATTAA	0.173
ATTGCGAC	0.277
AGGCGAAG	-0.178
GTCTTATA	0.0618
AAGAAACG	0.148
ATAAAAAA	0.248
CTTCTGCC	-0.122
CCTTTCAA	-0.0319
TCTTACAA	0.0356
GAGTTTGA	0.0997
GATCGTGC	0.0893
CGAAAAGA	0.242
GGTTACAC	-0.0834
CCGAAACG	0.152
CTATTTAA	0.194
GAATAATA	0.286
AGTAGAAC	-0.0785
AGGAAAAA	0.16
AGCGACAC	0.0304
CAGTGGGA	-0.0936
CGAAGACG	-0.13
AAAAGTAT	0.178
CGTGATCA	-0.00817

Sequence	PBM E-score
GAAAGAAC	-0.00643
AAAACATT	0.28
ATTTTTAA	0.28
TAAGGCAA	0.0326
AACTACTT	-0.00699
GGCCGACC	-0.123
TGATACAA	0.339
CAATTTAG	0.118
CACCATAA	0.136
CGTCACAA	0.108
CACACCAG	0.0883
CGATTTAA	0.1
AACTTTAT	0.165
ATTAATTA	0.237
ATTGTGTA	0.274
AATTTTAT	0.217
GGTCCATA	-0.111
ATTTTATA	0.199
CTGACTAA	-0.00263
AATGGGAT	-0.185
ACTTTAAT	0.263
AAACAACC	0.277
AACTTATC	0.0734
ATTACAAC	-0.0498
CGCGCGCC	0.157

Sequence	PBM E-score
AACAAAAA	0.332
TAGGCCTA	-0.15
ACCTTCTC	0.0171
TACCTGGA	-0.0387
TGTTTCAA	0.484
ATACATAC	0.134
TATGAAAA	0.152
CTAAAAAA	0.278
CATTTTCA	0.273
CGTTTTTA	0.165
ACAAACCT	-0.111
TAATTGAA	0.0688
AGGCCAGC	-0.157
AATAGCAA	0.00204
TAACATGA	0.098
CTGACTAC	-0.129
GATAAAAC	0.327
AGACTACC	-0.179
AGTAGGCG	-0.256
CTGTGCAA	-0.101
GAAACAAC	0.334
CATTAAAA	0.27
CTTAATAA	0.232
GGGTGGAC	-0.226
CGGCTATC	-0.174

Sequence	PBM E-score
ACCCTCCC	0.378
CGGTGGAC	-0.157
TACAGACA	0.0984
AAAAATAT	0.339
CCCAGGTC	-0.207
ATGAGAAC	0.118
GCAAAGCC	-0.185
ATATGAAC	0.154
ACCTGTCA	0.0912
CGGAAAAC	0.0342
TGGCCCCA	-0.094
ACAATTTA	0.163
ACAAAGAT	0.0339
AACGATCT	0.153
AGAGTTCA	-0.222
CTGAAAGA	0.00814
TATTGGAA	-0.00217
CAATATAC	0.116
CTTTAAAA	0.266
ATGTATCA	0.344
ATCTCGAC	0.0726
CAAAATTG	0.0598
CTCCTGGA	-0.166
ACGGCAAA	0.277
TATTTTCA	0.201

Sequence	PBM E-score
GTTTTTAA	0.261
GTATCAAA	0.293
CGAAATAA	0.131
GATGAACA	0.00898
GCTTACTA	0.00559
GCTGAAAA	0.17
AAACGGAC	0.149
AAAGATAC	0.0821
ACGCCAGT	-0.084
CACTGAAA	0.322
ATCAAAAT	0.192
ACTCCTAA	-0.0995
CGGGAGTC	-0.12
AAAACGAC	0.0623
CCAGCAGG	-0.107
ATGAAACC	0.457
TGTTTTAA	0.364
GCGGGAAA	0.121
GTCCAAAC	0.0248
AGACCGTA	-0.0932
AAACATTC	0.12
ACTAAAAT	0.27
AGTGAAAC	0.394
TGATTACA	-0.00637
AACTTTTA	0.228

Sequence	PBM E-score
AATCAATG	0.0688
GCCTAAGC	-0.358
AGTCCATC	-0.306
AATGAACC	0.105
TACCTACA	-0.0205
ACGTCTCA	0.274
ACATATTA	0.193
AGATTAAT	0.0881
CCCGCCCG	0.233
CCCTCCCA	0.33
ATGGACCG	-0.00313
GCCAGGTA	-0.127
CTCCCGTC	0.0578
AGAAAGGA	-0.0699
CACCCTCC	0.213
ATTCGAAG	-0.0567
GTGTTTAA	0.155
AGTGACAG	-0.057
CTGACCGC	0.123
ATGAAAGA	0.184
ATAGGAAA	0.0645
AAAGCGCC	-0.0182
GTGTTGCA	0.159
ATATGAAA	0.346
AAAAAAAT	0.337

Sequence	PBM E-score
CAGGTTTA	0.0837
AAATTTAT	0.263
AAAAGAAC	0.126
CTTTGTTC	0.227
AAACATGA	0.321
ACTAGAAA	0.244
ACTAAAAG	0.1
TTTTAAAA	0.329
ACCGTTTG	-0.0273
AAAAAAAA	0.367
ATTAAAGA	0.0703
GGTGTTGA	-0.0828
CGAGCCAG	-0.0693
TACCAGCA	-0.0129
ACCTCCCA	-0.187
CGTGTTTA	0.0319
ATAATATG	0.248
AATTGAAA	0.412
CCAGCTCA	-0.194
AAAAATAC	0.25
CAAAAAGA	0.178
GACTACAA	-0.102
